In PubChem BioAssay AID1792 (The Scripps Research Institute Molecular Screening Center, 2009):
The campaign covered roughly 16,000 compounds. About 130 (0.81%) were called active. The sample holds actives, similar compounds and a random draw of the others, so the mix is not that of the screen. Cut-off read from the data, not from the text of the source: active = inhibition above about 75%; inactive = the rest.

These compounds were tested against NADPH oxidase 1 (Homo sapiens) (UniProt Q9Y5S8) (assay: inhibitors of human NADPH oxidase 1 (Nox1) (AID 1792)). Conditions: HT29 cells, luminol chemiluminescence ROS; at 6.7 µM; active compounds read high.
NADPH oxidase 1 (Homo sapiens), sequence (Q9Y5S8 whole entry, looked up): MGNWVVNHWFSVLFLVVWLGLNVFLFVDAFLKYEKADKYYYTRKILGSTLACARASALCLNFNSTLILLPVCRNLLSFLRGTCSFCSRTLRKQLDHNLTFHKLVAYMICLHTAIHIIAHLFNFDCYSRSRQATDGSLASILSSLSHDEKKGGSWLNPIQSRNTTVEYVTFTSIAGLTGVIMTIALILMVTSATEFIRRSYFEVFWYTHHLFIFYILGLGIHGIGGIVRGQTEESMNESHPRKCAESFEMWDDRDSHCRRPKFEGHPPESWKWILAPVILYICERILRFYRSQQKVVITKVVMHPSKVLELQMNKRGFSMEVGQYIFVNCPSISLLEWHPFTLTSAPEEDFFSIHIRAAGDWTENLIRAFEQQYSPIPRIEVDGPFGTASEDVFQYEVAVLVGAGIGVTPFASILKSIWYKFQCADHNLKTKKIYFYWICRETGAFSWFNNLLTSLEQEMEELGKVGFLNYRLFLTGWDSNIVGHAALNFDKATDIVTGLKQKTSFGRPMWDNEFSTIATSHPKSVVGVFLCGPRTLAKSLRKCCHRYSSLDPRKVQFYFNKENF

inhibition, inactive:
CSc1nnc(SC)n1CCNC(=O)Nc1cccc(Cl)c1 -65%, N#CNC(N)=Nc1cc(Cl)ccc1Cl -53.6%, Cc1ccc(CSC(=N)N)cc1 -35.4%, O=C1c2ccccc2O[C@@H](c2ccccc2)[C@@H]1NC1CCCCC1 -19.7%, Cc1ncn2cc(-c3ccc(Cl)cc3Cl)[nH]c(=O)c12 -12%, CCCCCCCCCCCCCC#CC(O)C(N)CO (stereo not drawn) -24.7%, COc1cc(-c2n[nH]c(=S)n2Cc2ccccc2)cc(OC)c1OC -31.5%, Cc1[nH]c2c(F)cc(F)cc2c(=O)c1I -29.2%, c1ccc(CN2CCN(Cn3nnc4ccccc43)CC2)cc1 -54.1%, O=C(N[C@@H](Cc1ccc(O)cc1)C(=O)O)OCc1ccccc1 -6.06%, COc1ccc(NC(=O)C2CC(C)=C(C)CC2C(=O)O)c(N2CCOCC2)n1 (stereo not drawn) -11.6%, CCOC(=O)c1c[nH]n2c(=O)c3c(nc12)CCC3 -13%, CC(C)(C)c1csc(Sc2ccc([N+](=O)[O-])cc2[N+](=O)[O-])n1 -42.4%, CC1(C)C=Cc2cc(-c3noc(-c4ccccc4)n3)ccc2O1 -38.9%, O=S(=O)(Oc1ccc(C2SCCS2)cc1)c1ccc(Br)cc1 10.3%, O=C(NCc1cc2ccccc2s1)C1CN(C(c2ccccc2)c2ccccc2)C1 -2.49%, COC(=O)c1ccccc1N(C)C(=O)c1cc(OC)c(OC)c(OC)c1 -18%, CCOC(=O)c1sc2ccccc2c1N -25.5%, CN(C)CCC(O)c1ccc2c(c1)OCCCCO2 (stereo not drawn) -25.5%, N/C(Cc1ccc(F)cc1F)=N\OC(=O)c1cccc(C(F)(F)F)c1 -67.4%, N#Cc1cccnc1NNC(=O)Nc1ccc(OCc2ccccc2)cc1 61.8%, Cc1ccc(S(C)(=O)=NC(=O)NS(=O)(=O)Oc2ccc(Cl)cc2Cl)cc1 (stereo not drawn) -64.7%, O=C(O)CC1(CC(=O)NCc2ccco2)CCCCC1 -9.49%, N/C(=N\OS(=O)(=O)c1ccc(C(F)(F)F)cc1)C1CSCCS1 (stereo not drawn) -14.1%, CC(=O)N1CCc2cc(NC(=S)Nc3ccccc3Cl)ccc21 11.8%, O=S(=O)(Oc1ncccc1C(F)(F)F)c1cccc(F)c1 -33.3%, CCCCNc1nc(N)ns1 -43%, Cc1nc(-c2ccccc2)sc1-c1nnc(C2CC2)o1 -8.29%, N#Cc1cn(-c2cccc(C(F)(F)F)c2)c(=O)n(Cc2ccc(Cl)cc2)c1=O 11.4%, COC(OC)c1ccnc(SCC(=O)Nc2ccc(C(C)C)cc2)n1 -5.58%, O=[N+]([O-])c1ccc(CSc2nc3cc(Cl)c(F)cc3[nH]2)cc1 10.8%, CCCCOC(=O)c1ccc(-c2ccccn2)s1 -10.4%, Cn1cnnc1SCC(=O)Nc1cc(C(F)(F)F)cc(C(F)(F)F)c1 -26.6%, O=C(O)c1ncoc1-c1cccc(Cl)c1 -52.4%, CC1CN=C(N(Cc2cccnc2)C(=O)Nc2ccc(Cl)c(Cl)c2)S1 (stereo not drawn) 11.1%, O=C(NCc1ccccc1)c1cc2sccc2s1 -33%, N#Cc1c(C2CCCCC2)[nH]c(=S)[nH]c1=O -8.73%, O=C1CCC(=O)N(c2ccccc2)N1 5.82%, COC(=O)c1sc(S(C)=O)c(-c2ccon2)c1C (stereo not drawn) -55.1%, OC(CNCc1ccc2c(c1)OCO2)COc1ccccc1 (stereo not drawn) -16.2%, CN(C)/C=N/NC(=O)c1nc(-c2cccc(-n3cccc3)c2)no1 18.8%, Cc1ccc(S(=O)(=O)N/N=C/c2ccc(O)cc2O)cc1 -34.9%, CCOC1=NC(C(F)(F)F)(C(F)(F)F)N=C(N2CCOCC2)O1 -12.7%, CCCCNC(=O)OCCSCCS(=O)(=O)c1ccc(Cl)cc1 -35%, FC(F)(F)c1cccc(-n2c(-c3ccncc3)n[nH]c2=S)c1 -29.9%, N#Cc1ccc(N2CCN(C(=O)c3ccco3)CC2)cc1 -5.71%, O=C(NCc1csc(-c2cccs2)n1)Nc1ccccc1-c1ccccc1 11.9%, Cc1c(S(=O)(=O)c2ccc(Cl)cc2)csc1C(=O)Nc1ccc2c(c1)OCCO2 -34.3%, O=C(Nc1ccc(C(F)(F)F)cn1)c1ccc(Oc2cc(Cl)cc(Cl)c2)o1 -58.2%, O=S(=O)(Cc1nnc(-c2cc(Cl)cc(Cl)c2)o1)c1ccc(Cl)cc1 -4.49%, Cc1oc(-c2ccc(Cl)cc2)cc1C(=O)N1CCN(Cc2ccccc2)CC1 -19.5%, Cc1ccc(S(=O)(=O)NNC(=S)NC(C)(C)C)cc1 -24.1%, COc1ccc(S(=O)c2ccccc2C(=O)O)c(C(=O)O)c1 (stereo not drawn) -11.3%, NS(=O)(=O)c1cc(C(F)(F)F)cc(C(F)(F)F)c1 -30.4%, CCCCc1ccc(S(N)(=O)=O)cc1 -14.9%, CCOC(=O)CC(=O)CSc1nnc(N)s1 -48%, COc1ccc(OC)c(CCCc2cc(OC)ccc2OC)c1 -22.8%, COc1ccccc1N1CCN(C/C(N)=N/O)CC1 -72.5%, Cc1ccc2oc(-c3cccs3)nc2c1 -69.6%, CC(C)n1c(SCC(=O)c2cccc([N+](=O)[O-])c2)nc2cc(C(F)(F)F)ccc21 4.76%, CSc1ccc(Br)cc1 -59.5%, OC(c1ccncc1)c1c[nH]c2ccccc12 (stereo not drawn) -46.2%, O=C(O)C1CCC1C(=O)Nc1nnc(C2CC2)s1 (stereo not drawn) 12%, O=C1C(Nc2ccccc2)=CC(c2ccc([N+](=O)[O-])cc2)N1c1ccccc1 (stereo not drawn) -5.43%, CS/C(=N/S(=O)(=O)c1c(C)noc1C)NNC(=O)Nc1ccc(Cl)cc1 20%, Cc1cc(C(=O)NNC(=O)c2cc(C)n(C(C)(C)C)n2)no1 -45.9%, C=C(C)c1cccc(C(C)(C)NC(=O)CC(C)=O)c1 -17.3%, Cc1ccc(NC(=S)C(C#N)C(=O)N2CCCC2)c(C)c1 (stereo not drawn) -73.4%, CC(OC(=O)c1cccc(Cl)c1)c1ccc[n+](C)c1 (stereo not drawn) -47.2%, O=C(CNC(=O)c1ccccc1F)c1ccc(Br)cc1 -16.2%, CC1=NCCNC(C)=C1N1CCOCC1 -21.2%, Oc1c(Cl)c(Cl)c(Cl)c2ccccc12 -9.97%, Cn1c(=O)c(/C(N)=N/OC(=O)c2ccccc2Cl)cn(-c2ccccc2)c1=O -28.3%, CC(C)c1ccc(N2C(=O)/C(=C\c3ccc(-c4ccc([N+](=O)[O-])cc4)o3)SC2=S)cc1 -23.7%, O=S(=O)(c1ccc2c(c1)OCCO2)N1CCN(c2ccc(C(F)(F)F)cn2)CC1 -13.2%, CN1CCCCC(C2=C(Cl)C(=O)CCC2)C1=O (stereo not drawn) -2.08%, N#CCCN(CCc1ccccn1)S(=O)(=O)c1ccc2c(c1)CCO2 35.1%, Cc1[nH]ncc1S(=O)(=O)c1ccc(Cl)cc1 -77.8%, CCOC(=O)c1sc(SC)c(-c2ccccc2)c1N 0%, CCOC(=O)NC(=O)/C(=C/NCc1cccs1)C(=O)OCC -20.5%, COc1cc(OC)nc(/N=C/c2nc(-c3ccccc3)oc2O)n1 16.6%, O=C1c2ccccc2C(=O)N1CNc1ccc(C2CCCCC2)cc1 -10.4%, NNC(=O)c1csc(COc2ccc(C3SCCS3)cc2)n1 4.76%, N#CC(C#N)=C/C=C(/Sc1nc2cc(Cl)ccc2s1)c1ccc(Cl)cc1 -27.8%, Cc1[nH]c2ccccc2c1Sc1ccc(Cl)cc1 -26.1%, CS(=O)(=NC(=O)c1cc2ccccc2o1)c1ccc(Cl)cc1 (stereo not drawn) 3.12%, O=C(NC(=S)Nc1nc(-c2ccc(Cl)cc2)cs1)C1CC1 -57.1%, O=[N+]([O-])c1ccc(N2CCOCC2)cc1 23.6%, CC1(C)CC(=O)c2c(NCc3ccco3)sc(C#N)c2C1 -14.6%, Cn1nnnc1SCC(=O)Nc1ccc(OC(F)(F)F)cc1 12%, Clc1ccc(-c2csc(N/N=C\c3ccn[nH]3)n2)cc1 19%, CSc1ccc(C(F)(F)F)cc1NC(=S)Nc1ccccc1 -18%, CCOC(=O)Cc1cnc(NN=C2C3CC4CC(C3)CC2C4)s1 55.1%, CSc1n[nH]c(=O)n1-c1cccc(C(F)(F)F)c1 -36.5%, O=C(O)c1cc(=O)[nH]c2c(Cl)cc(Cl)cc12 -17.9%, FC(F)(F)c1ccc(/C=N/Nc2nccc(C(F)(F)F)n2)cc1 -24.2%, O=C(c1ccc(C#Cc2ccccc2)o1)N1CCCCC1 -23.7%, N#C/C(=C\N1CCc2ccccc21)S(=O)(=O)c1ccc(C(F)(F)F)cn1 -30.5%, COc1ccc(/C=N/N2CCC(=O)Nc3ccccc32)c(OC)c1 -3%, Cc1oc(-c2ccc(Cl)cc2)cc1C(=O)N1CCOCC1 4.54%, Cc1noc(C)c1S(=O)(=O)NCc1cc(F)cc2c1OCOC2 -23.9%, COc1ccc(NC(NC(=O)c2ccc(OC)cc2)(C(F)(F)F)C(F)(F)F)cc1 -26.1%, O=C(CSC(=S)N1CCCCC1)c1c(F)cccc1F 16%
